The supplement of paper PMC6411743
± gives the standard deviation of the averaged measurements. Targets with the largest changes are over-represented here; the source holds about 6,200 in all.

Each target was assayed with Nc1ncnc2c1ncn2[C@@H]1O[C@H](COP(=O)(O)OP(=O)(O)NP(=O)(O)O)[C@@H](O)[C@H]1O [adenylyl imidodiphosphate] (assay: NP40-soluble protein abundance relative to vehicle (solubility fold change) (ratio); higher = more soluble protein in presence of AMP-PNP). Conditions: concentration: 6mM.
Summary of the method: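 Crude Jurkat lysate, prepared by Dounce homogenisation, was exposed to eight concentrations from 0.1 to 10 mM for 10 min at room temperature and then 3 min at 37 °C. Solubilisation used 0.8% NP40 with benzonase for 60 min at 4 °C, followed by ultracentrifugation and TMT labelling of the supernatant for LC-MS/MS. After vsn normalisation of intensities, each value is the fold change against the detergent-processed vehicle within each replicate, across three independent experiments.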

Sequence of UniProt Q8WWW0 (Q8WWW0 whole entry): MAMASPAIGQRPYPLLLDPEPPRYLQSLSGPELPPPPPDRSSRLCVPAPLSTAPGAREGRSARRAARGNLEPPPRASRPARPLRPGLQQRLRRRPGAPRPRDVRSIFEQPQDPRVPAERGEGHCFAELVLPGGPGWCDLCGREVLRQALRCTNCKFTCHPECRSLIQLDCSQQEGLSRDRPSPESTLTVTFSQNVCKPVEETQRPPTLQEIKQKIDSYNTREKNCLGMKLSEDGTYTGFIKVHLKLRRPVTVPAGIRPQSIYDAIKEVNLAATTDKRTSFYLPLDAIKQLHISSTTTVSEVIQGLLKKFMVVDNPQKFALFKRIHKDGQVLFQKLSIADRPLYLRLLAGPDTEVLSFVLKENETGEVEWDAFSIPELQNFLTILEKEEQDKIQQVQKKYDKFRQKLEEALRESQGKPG
Sequence of UniProt Q8WZ82 (Q8WZ82 whole entry): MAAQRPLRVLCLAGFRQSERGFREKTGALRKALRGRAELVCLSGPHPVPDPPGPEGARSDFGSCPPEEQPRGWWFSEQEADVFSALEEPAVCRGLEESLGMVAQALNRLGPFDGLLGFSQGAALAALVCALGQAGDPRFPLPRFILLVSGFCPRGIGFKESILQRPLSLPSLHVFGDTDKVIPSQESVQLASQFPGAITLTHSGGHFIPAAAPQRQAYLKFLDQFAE
Sequence of UniProt Q96BP3 (Q96BP3 whole entry): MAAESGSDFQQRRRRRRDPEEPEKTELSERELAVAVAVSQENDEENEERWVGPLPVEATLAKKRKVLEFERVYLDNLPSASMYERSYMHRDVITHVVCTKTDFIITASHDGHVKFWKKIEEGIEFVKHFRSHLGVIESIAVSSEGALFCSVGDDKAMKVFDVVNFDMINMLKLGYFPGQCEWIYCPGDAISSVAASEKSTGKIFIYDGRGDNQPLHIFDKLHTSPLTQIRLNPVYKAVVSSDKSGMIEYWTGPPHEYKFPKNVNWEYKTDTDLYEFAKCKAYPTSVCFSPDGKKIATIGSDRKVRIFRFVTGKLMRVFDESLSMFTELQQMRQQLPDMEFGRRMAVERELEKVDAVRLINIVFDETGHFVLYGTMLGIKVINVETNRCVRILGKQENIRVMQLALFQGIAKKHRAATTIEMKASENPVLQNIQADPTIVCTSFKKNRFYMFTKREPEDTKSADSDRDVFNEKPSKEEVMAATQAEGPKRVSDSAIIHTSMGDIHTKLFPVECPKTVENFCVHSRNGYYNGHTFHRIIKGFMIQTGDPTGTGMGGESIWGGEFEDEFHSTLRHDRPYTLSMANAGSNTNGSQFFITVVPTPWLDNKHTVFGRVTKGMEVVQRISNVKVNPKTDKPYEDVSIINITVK
Sequence of UniProt Q70CQ2 (Q70CQ2 whole entry): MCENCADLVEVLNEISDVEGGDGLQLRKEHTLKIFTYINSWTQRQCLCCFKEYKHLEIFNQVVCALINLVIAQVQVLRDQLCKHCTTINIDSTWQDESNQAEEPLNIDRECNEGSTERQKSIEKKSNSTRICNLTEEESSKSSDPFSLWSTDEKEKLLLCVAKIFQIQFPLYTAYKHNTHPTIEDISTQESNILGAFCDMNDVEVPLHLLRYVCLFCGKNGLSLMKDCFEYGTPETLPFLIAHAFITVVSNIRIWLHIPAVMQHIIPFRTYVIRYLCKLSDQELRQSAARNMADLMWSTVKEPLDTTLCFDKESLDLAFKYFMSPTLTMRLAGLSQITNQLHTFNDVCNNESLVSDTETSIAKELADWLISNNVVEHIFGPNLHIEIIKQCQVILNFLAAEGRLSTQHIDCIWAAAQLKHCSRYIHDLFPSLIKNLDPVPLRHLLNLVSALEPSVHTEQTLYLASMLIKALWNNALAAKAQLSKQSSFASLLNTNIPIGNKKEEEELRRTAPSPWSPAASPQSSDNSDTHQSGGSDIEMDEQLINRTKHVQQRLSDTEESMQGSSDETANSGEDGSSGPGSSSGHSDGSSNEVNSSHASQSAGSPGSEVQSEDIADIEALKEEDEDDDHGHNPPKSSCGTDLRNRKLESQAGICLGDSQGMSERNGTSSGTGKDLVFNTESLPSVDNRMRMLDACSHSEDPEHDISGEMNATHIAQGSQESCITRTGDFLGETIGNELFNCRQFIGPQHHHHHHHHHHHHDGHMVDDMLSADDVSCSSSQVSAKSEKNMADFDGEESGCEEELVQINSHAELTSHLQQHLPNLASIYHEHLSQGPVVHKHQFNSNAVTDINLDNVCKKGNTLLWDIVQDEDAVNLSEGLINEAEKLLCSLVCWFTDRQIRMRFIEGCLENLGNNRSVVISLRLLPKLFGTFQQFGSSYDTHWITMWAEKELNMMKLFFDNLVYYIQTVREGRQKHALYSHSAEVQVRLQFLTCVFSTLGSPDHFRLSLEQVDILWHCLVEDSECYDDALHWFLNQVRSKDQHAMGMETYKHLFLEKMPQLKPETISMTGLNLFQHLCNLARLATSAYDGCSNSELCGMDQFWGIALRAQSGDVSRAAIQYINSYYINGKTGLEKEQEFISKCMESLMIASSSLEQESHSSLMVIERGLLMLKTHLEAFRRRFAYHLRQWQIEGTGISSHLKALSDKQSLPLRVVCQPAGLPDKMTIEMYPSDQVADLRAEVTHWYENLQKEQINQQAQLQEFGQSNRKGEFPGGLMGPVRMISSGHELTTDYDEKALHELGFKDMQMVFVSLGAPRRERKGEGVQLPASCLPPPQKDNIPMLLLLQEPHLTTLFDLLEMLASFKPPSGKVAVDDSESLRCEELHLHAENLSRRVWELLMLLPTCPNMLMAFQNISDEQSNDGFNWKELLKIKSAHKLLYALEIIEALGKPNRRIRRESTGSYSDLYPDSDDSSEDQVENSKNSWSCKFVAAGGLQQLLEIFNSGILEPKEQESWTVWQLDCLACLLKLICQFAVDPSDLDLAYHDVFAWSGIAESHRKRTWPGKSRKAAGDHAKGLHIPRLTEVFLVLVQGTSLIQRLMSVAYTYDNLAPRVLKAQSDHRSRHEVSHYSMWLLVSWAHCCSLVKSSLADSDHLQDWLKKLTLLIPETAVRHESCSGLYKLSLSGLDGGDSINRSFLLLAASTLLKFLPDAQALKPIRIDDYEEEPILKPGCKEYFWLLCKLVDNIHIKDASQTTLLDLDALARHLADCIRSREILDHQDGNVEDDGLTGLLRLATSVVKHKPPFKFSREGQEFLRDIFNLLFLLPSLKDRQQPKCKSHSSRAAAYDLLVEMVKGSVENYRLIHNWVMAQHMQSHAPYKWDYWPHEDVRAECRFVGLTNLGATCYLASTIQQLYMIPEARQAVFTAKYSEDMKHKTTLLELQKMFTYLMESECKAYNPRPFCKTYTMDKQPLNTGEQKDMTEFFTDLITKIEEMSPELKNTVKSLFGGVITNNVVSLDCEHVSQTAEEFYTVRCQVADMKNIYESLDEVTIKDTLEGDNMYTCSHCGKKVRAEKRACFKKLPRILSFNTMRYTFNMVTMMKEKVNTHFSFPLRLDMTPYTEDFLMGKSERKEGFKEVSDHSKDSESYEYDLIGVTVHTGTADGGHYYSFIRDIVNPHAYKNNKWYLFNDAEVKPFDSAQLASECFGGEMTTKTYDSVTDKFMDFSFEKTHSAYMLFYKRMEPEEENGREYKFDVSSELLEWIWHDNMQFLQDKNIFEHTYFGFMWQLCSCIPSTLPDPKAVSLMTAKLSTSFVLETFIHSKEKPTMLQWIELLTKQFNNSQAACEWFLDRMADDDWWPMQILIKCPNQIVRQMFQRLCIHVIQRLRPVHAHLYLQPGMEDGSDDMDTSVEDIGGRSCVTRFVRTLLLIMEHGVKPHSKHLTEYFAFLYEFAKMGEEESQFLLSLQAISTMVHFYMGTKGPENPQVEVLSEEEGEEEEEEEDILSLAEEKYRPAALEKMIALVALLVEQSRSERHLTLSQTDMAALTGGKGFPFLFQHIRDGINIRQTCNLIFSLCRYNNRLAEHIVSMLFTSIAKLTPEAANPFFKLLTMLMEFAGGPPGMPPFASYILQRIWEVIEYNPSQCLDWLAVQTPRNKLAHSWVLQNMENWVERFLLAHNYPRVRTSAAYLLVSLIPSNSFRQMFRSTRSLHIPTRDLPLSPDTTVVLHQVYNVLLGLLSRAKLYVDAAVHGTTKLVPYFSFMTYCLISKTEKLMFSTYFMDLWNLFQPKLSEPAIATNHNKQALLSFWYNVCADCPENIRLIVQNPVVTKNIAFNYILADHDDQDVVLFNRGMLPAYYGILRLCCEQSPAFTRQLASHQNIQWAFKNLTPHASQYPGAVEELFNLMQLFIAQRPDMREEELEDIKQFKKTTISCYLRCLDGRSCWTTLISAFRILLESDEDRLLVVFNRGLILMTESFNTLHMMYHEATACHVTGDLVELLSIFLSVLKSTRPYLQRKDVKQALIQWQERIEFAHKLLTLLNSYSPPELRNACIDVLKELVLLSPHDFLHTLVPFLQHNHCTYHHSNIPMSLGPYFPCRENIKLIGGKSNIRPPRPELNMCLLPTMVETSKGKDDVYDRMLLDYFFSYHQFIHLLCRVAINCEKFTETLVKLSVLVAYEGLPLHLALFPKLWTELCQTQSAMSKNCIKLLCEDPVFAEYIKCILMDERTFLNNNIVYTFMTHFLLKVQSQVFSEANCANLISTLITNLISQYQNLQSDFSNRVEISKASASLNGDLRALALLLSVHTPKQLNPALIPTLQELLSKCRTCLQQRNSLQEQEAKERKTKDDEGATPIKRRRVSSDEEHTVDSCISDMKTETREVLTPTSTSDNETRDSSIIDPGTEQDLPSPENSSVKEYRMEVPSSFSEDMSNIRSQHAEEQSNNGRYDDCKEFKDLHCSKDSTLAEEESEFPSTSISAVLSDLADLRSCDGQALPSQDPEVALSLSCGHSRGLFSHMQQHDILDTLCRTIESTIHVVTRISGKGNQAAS
Sequence of UniProt Q16594 (Q16594 whole entry): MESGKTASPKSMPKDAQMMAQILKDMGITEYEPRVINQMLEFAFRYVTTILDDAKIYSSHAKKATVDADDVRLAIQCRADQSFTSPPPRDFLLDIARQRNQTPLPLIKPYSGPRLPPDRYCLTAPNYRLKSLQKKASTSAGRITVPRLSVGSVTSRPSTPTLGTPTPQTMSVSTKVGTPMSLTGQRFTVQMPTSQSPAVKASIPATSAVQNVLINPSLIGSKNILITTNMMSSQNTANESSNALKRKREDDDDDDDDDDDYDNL

Target	NP40-soluble protein abundance
PPWD1 (UniProt Q96BP3)	1.01 ± 0.037
UniProt Q5M775|Q5M775-2|Q5M775-3|Q5M775-4|Q5M775-5	1.04 ± 0.032
OVCA2 (UniProt Q8WZ82)	0.981 ± 0.018
UniProt Q7L0J3|Q7L0J3-2	1.02 ± 0.025
URB2 (UniProt Q14146)	1.05 ± 0.018
MDC1 (UniProt Q14676)	1.86 ± 0.28
CBLL1 (UniProt Q75N03)	0.995 ± 0.015
UniProt Q684P5-2|Q684P5-3|Q684P5	0.977 ± 0.029
UniProt Q8WWW0|Q8WWW0-2	1.03 ± 0.039
ERCC6L (UniProt Q2NKX8)	0.95 ± 0.032
CCDC6 (UniProt Q16204)	0.957 ± 0.024
UniProt Q15365	1 ± 0.02
USP34 (UniProt Q70CQ2)	0.885 ± 0.021
UniProt Q71F23	1.02 ± 0.039
RHOT2 (UniProt Q8IXI1)	0.9999 ± 0.006
THOC2 (UniProt Q8NI27)	1.87 ± 0.53
UniProt Q8IXQ5|Q8IXQ5-2|Q8IXQ5-5	0.9744 ± 0.0094
UniProt Q8WUB8|Q8WUB8-2|Q8WUB8-3|S5FZ81	1.11 ± 0.045

Same assay, conditions: concentration: 8mM

Target	NP40-soluble protein abundance
UniProt Q8TEQ0|Q8TEQ0-2	0.969 ± 0.017
UniProt Q14444|Q14444-2	1.19 ± 0.094
UniProt Q15056-2|Q15056	0.929 ± 0.087
TMED4 (UniProt Q7Z7H5)	1.02 ± 0.025
IQGAP2 (UniProt Q13576)	0.926 ± 0.039
UniProt Q13825|Q13825-2	1.04 ± 0.057
UniProt Q7L5Y1|Q7L5Y1-4|Q7L5Y1-5	1.01 ± 0.013
ABHD11 (UniProt Q8NFV4)	1 ± 0.02
UniProt Q969T7|Q969T7-2	0.96 ± 0.042
ANKRD13A (UniProt Q8IZ07)	1.04 ± 0.03
TAF9 (UniProt Q16594)	1.03 ± 0.016
UniProt Q93074-2	0.984 ± 0.042
UniProt Q6UN15|Q6UN15-3	1.08 ± 0.034
GTF3C6 (UniProt Q969F1)	0.99 ± 0.047
GATAD2B (UniProt Q8WXI9)	0.994 ± 0.035
UniProt Q8IYB5-2|Q8IYB5-3	0.995 ± 0.025
UniProt Q6P6C2|Q6P6C2-1	1.3 ± 0.13
UniProt Q7L5N7|A0A087X0A3|Q7L5N7-2	0.985 ± 0.028

Target	NP40-soluble protein abundance
PPWD1 (UniProt Q96BP3)	1.04 ± 0.042
UniProt Q5M775|Q5M775-2|Q5M775-3|Q5M775-4|Q5M775-5	1.01 ± 0.031
OVCA2 (UniProt Q8WZ82)	1.01 ± 0.041
UniProt Q7L0J3|Q7L0J3-2	1.03 ± 0.033
URB2 (UniProt Q14146)	1.07 ± 0.023
MDC1 (UniProt Q14676)	2.04 ± 0.41
CBLL1 (UniProt Q75N03)	0.976 ± 0.014
UniProt Q684P5-2|Q684P5-3|Q684P5	0.963 ± 0.048
UniProt Q8WWW0|Q8WWW0-2	1.02 ± 0.029
ERCC6L (UniProt Q2NKX8)	0.942 ± 0.045
CCDC6 (UniProt Q16204)	0.9475 ± 0.0034
UniProt Q15365	1.01 ± 0.014
USP34 (UniProt Q70CQ2)	0.877 ± 0.033
UniProt Q71F23	1.07 ± 0.013
RHOT2 (UniProt Q8IXI1)	1.004 ± 0.01
THOC2 (UniProt Q8NI27)	2.02 ± 0.6
UniProt Q8IXQ5|Q8IXQ5-2|Q8IXQ5-5	0.983 ± 0.044
UniProt Q8WUB8|Q8WUB8-2|Q8WUB8-3|S5FZ81	1.08 ± 0.051
